# Inconclusive results are not listed. Entries that show only a call come without a potency. Calls of active or inactive are those of the source. Calls come from the whole dose curve; as a rule, active = well fitted cell-killing curve with a large enough effect in the repeat runs; inconclusive = weak or mixed curves, or effect the other way; inactive = no such curve, though single readings can be large or run the other way.
# Assay: qHTS assay to identify small molecule agonists of the RXR signaling pathway - cell viability counter screen (AID 1159529); note: nearly all actives have a fitted effect of over 50% in size
# Conditions: RXR-alpha-bla HEK293T viability, CellTiter-Glo, 16 h; series mostly up to 76.8 µM
# Method in brief: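 Steps: seed RXR-alpha-UAS-bla HEK 293T cells in assay medium containing 2% charcoal-stripped FBS; incubate 5 hr; add compounds in DMSO; incubate 16 hr at 37 C; after the bla read, add CellTiter-Glo and read luminescence at 30 min.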
# Potency is the fitted concentration of half-maximal effect.
row,Compound,Potency
1,FC(F)C(F)(F)OCC(Cn1cncn1)c1ccc(Cl)cc1Cl (centres undefined),48.7 µM (active)
2,COC(=O)c1ccccc1S(=O)(=O)NC(=O)Nc1nc(C)nc(OC)n1,inactive
3,O=C(NC(=O)c1ccccc1Cl)Nc1ccc(OC(F)(F)F)cc1,inactive
4,CC(Cc1ccccc1)N(C)Cc1ccco1 (centres undefined),inactive
5,CSSC,inactive
6,Nc1ccc(N=Nc2ccccc2)cc1,inactive
7,Nc1nc(N)nc(Cl)n1,inactive
8,O=C(Nc1ccc(F)cc1F)c1cccnc1Oc1cccc(C(F)(F)F)c1,inactive
9,COP(=S)(OC)Oc1nc(Cl)c(Cl)cc1Cl,inactive
10,ClSC(Cl)(Cl)Cl,inactive
11,CCN(CC)C(=O)N[C@@H]1C=C2c3cccc4[nH]cc(c34)C[C@@H]2N(C)C1,inactive
12,CCC[CH2][Sn]([CH2]CCC)([CH2]CCC)[CH2]CCC,21.9 µM (active)
13,CNC(=O)CSP(=O)(OC)OC,inactive
14,Clc1cc(Cl)c(-c2cc(Cl)c(Cl)cc2Cl)cc1Cl,inactive
15,CCCCON=O,inactive
16,CC(C)NCC(O)c1ccccc1Cl (centres undefined),inactive
17,C[C@H]1[C@H](c2ccc(Cl)cc2)SC(=O)N1C(=O)NC1CCCCC1,inactive
18,C#CCO,inactive
19,Cc1cc2c3c(c1)C(c1ccccc1)=N[C@@H](NC(=O)c1ccncc1)C(=O)N3CC2,inactive
20,COc1ccc(Cc2nccc3cc(OC)c(OC)cc23)cc1OC,inactive

row,Compound,Potency
1,BrCCCBr,inactive
2,N#Cc1ccc(N(CC(N)=O)CC(F)(F)F)cc1C(F)(F)F,inactive
3,CCNc1nc(NC(C)C(C)C)nc(SC)n1 (centres undefined),inactive
4,O=[N+]([O-])c1cccc2cccc([N+](=O)[O-])c12,inactive
5,COCCC#N,inactive
6,CCCCCCCCCCCCCCn1cc[n+](C)c1,19.5 µM (active)
7,C[N+]1(C)[C@@H]2CC[C@H]1CC(OC(=O)C(CO)c1ccccc1)C2 (some centres undefined),inactive
8,C=CC(=C)C,inactive
9,O=C(N[C@H]1N=C(c2ccccc2F)c2cccc3c2N(CC3)C1=O)c1cc2ccccc2[nH]1,inactive
10,Cc1ccn2nc(S(=O)(=O)Nc3c(F)cccc3F)nc2n1,inactive
11,O=[N+]([O-])c1ccccc1-c1ccccc1,inactive
12,CN1[C@@H]2CC[C@H]1CC(O)C2 (some centres undefined),inactive
13,CN,inactive
14,CC(C)=CCN1CC[C@@]2(C)c3cc(O)ccc3C[C@@H]1[C@@H]2C,inactive
15,CC1CN1 (centres undefined),inactive
16,CC(Cc1ccc2c(c1)OCO2)NO (centres undefined),inactive
17,O=[N+]([O-])c1ccc(CCl)cc1,inactive
18,CC1CCCC1,inactive
19,Oc1ccc([C@H]2CNCc3c2ccc(O)c3O)cc1O,inactive

# — PubChem BioAssay (Tox21)
